Screens as filed in PubChem BioAssay.
Hits are enriched below; roughly 27% of the tested compounds scored in any of these assays.
CYP2C19 inhib = blockers of cytochrome P450 2C19 activity – biochemical, luminescence, ADME assay, primary screen. P33261. CYP2C19 Supersomes, luciferin-H EGE luminescence, 30 min. inhibition, % at 5 µM. 96,000 compounds, 21% hits. AID 778, 2007;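 active means CYP2C19 inhibition above a set limit at 5 µM in the primary screen, cut at about 50% in these data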;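 further: plate controls were negative control wells for no effect and 2.5 mM tranylcypromine positive control for full effect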
CYP2C9 activ = human CYP2C9 activators, primary screen, biochemical, luminescence; activation factor at 5 µM; recombinant CYP2C9, luciferin-H conversion; stronger effect = higher value; factor 1 = untreated enzyme, 0 = blocked; Cytochrome P450 2C9 (Homo sapiens), P11712; 96,000 compounds, 1.4% hits;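 active means activation factor of 2 or more for CYP2C9 at a 5 µM dose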;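 further: 0 = sulfaphenazole-blocked wells and 1 = vehicle-only wells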
Target sequence (P11712 whole entry, looked up): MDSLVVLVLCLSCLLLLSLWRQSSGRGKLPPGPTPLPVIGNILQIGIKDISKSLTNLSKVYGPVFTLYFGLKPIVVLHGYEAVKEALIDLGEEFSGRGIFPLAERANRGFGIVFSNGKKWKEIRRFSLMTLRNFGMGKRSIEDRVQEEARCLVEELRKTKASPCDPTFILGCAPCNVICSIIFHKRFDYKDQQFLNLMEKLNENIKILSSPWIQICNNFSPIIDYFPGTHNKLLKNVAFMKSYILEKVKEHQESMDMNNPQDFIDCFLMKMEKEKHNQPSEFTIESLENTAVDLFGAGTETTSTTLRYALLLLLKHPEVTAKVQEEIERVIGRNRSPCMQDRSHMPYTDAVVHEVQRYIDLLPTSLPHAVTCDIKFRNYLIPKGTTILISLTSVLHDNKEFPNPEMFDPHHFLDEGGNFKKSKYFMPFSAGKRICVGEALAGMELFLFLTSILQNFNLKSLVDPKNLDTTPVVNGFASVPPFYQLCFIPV
CYP2C19 activ = human CYP2C19 activators, primary screen, biochemical, luminescence. Cytochrome P450 2C19 (Homo sapiens), P33261. recombinant CYP2C19, luciferin-H EGE luminescence; stronger effect = higher value; 0 = fully inhibited enzyme, 1 = untreated enzyme. activation factor at 5 µM. 96,000 tested, under 10 active. AID 1025, 2008;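 active means activation factor of at least 2 at 5 µM in the primary screen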;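 further: 0 = wells with 2.5 mM tranylcypromine and 1 = vehicle-only wells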
sEH act = soluble epoxide hydrolase activators, primary screen, biochemical, human sEH; 91,000 compounds, 0.04% hits; AID 717, 2007; activation, % at 2 µM; purified human sEH enzymatic activity, activator screen; in the data active means activation above about 37%
CYP2C9 inh = blockers of cytochrome P450 2C9 activity – biochemical, luminescence, ADME assay, primary screen. 96,000 compounds, 20% hits. CYP2C9 Supersomes, luciferin-H conversion. P11712. inhibition, % at 5 µM. AID 777, 2007;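 active means blocking of liver enzyme CYP2C9 beyond about 50% at 5 µM, limit read from the data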
sEH inhibitor = soluble epoxide hydrolase inhibitors, primary screen, biochemical, human sEH. inhibition, % at 2 µM. 91,000 compounds, 0.34% hits. AID 707, 2007. Bifunctional epoxide hydrolase 2 (Homo sapiens), P34913. recombinant human sEH enzymatic activity assay; in the data active means inhibition above about 80%
The depositor's hits bear a star.

How did CCOC(=O)CCc1c(C)nc2cc(C3CCCN(C(=O)OC(C)(C)C)C3)[nH]n2c1=O (stereo unspecified) do in these assays?
CYP2C19 inhib: -1.6; CYP2C9 activ: 0.8; CYP2C19 activ: 1; sEH act: 0.3; CYP2C9 inh: 19.6; sEH inhibitor: 1.0

Results for Cn1c(COc2ccccc2)nnc1SCC(=O)Nc1ccc2c(c1)OCO2 ?
CYP2C19 inhib: 37.2; CYP2C9 activ: 0.6; CYP2C19 activ: 0.6; CYP2C9 inh: 36.3

What do the screens show for `CC1(C)C(N(O)C(=O)Nc2ccc(Cl)cc2)N(c2ccc(Cl)cc2)C(=O)N1CC(=O)NN` (stereo unspecified)?
CYP2C19 inhib: 35.2; CYP2C9 activ: 0.6; CYP2C19 activ: 0.6; sEH act: -15.6; CYP2C9 inh: 40.6; sEH inhibitor: 15.3

What do the screens show for `CCNc1ccc2noc3c2c1C(=O)c1ccccc1-3`?
sEH act: 10.9; sEH inhibitor: -8.2

Results for COCCCNC(=O)/C=C/c1ccc(Cl)cc1 ?
CYP2C19 inhib: -9.7; CYP2C9 activ: 1; CYP2C19 activ: 1.1; sEH act: 16.5; CYP2C9 inh: -1.7; sEH inhibitor: -15.3

Results for Cc1ccc(-c2cn(S(=O)(=O)c3cccc4nsnc34)nc2N)cc1 ?
CYP2C19 inhib: 88.9*; CYP2C9 activ: 0.3; CYP2C19 activ: 0.1; sEH act: -12.2; CYP2C9 inh: 69.0*; sEH inhibitor: 8.4

What do the screens show for `CCOc1ccc(C(=O)CN2CCN(S(=O)(=O)c3ccc(OC)cc3)CC2)cc1`?
CYP2C19 inhib: 77.3*; CYP2C9 activ: 0.8; CYP2C19 activ: 0.2; sEH act: 19.3; CYP2C9 inh: 21.9; sEH inhibitor: -14.9

How did CCOC(=O)c1c(C)[nH]c(C(=O)COC(=O)c2ccc(N3CCCC3=O)cc2)c1C do in these assays?
CYP2C19 inhib: 0.3; CYP2C9 activ: 0.1; CYP2C19 activ: 1; sEH act: -4.7; CYP2C9 inh: 89.9*; sEH inhibitor: 6.2

How did CCC1CCCCN1C(=O)Cn1c(C(=O)OC)cc2ccsc21 (stereo unspecified) do in these assays?
CYP2C19 inhib: 52.6*; CYP2C9 activ: 0.6; CYP2C19 activ: 0.5; sEH act: 1.7; CYP2C9 inh: 37.8; sEH inhibitor: -0.3

Results for COc1ccc(CNC(=O)CN(c2cccc(OC)c2)S(C)(=O)=O)cc1 ?
CYP2C19 inhib: 86.7*; CYP2C9 activ: 0.8; CYP2C19 activ: 0.1; sEH act: 9.5; CYP2C9 inh: 16.9; sEH inhibitor: -10.1

What do the screens show for `O=C(c1cccc(F)c1)N1CCN(C(=O)c2cc3ncc(Br)cn3n2)CC1`?
CYP2C19 inhib: 24.2; CYP2C9 activ: 0.9; CYP2C19 activ: 0.8; sEH act: 3.0; CYP2C9 inh: 11.3; sEH inhibitor: -4.9

How did CCOC(=O)Nc1sc(NS(=O)(=O)c2ccc(C)cc2)nc1C do in these assays?
CYP2C19 inhib: 4.0; CYP2C9 activ: 0.4; CYP2C19 activ: 1; sEH act: 2.8; CYP2C9 inh: 57.8*; sEH inhibitor: -3.8

How did COc1ccc(C2CC(c3cccc(OC)c3)n3nc(N)nc3N2)cc1 (stereo unspecified) do in these assays?
CYP2C19 inhib: 13.3; CYP2C9 activ: 0.9; CYP2C19 activ: 0.9; CYP2C9 inh: 9.3

What do the screens show for `CCSc1n[nH]c(=O)[nH]c1=O`?
CYP2C19 inhib: -1.0; CYP2C9 activ: 1; CYP2C19 activ: 1; CYP2C9 inh: 1.7

What do the screens show for `CN(C(=O)OCc1ccccc1)C(CC(N)=O)C(=O)O` (stereo unspecified)?
CYP2C19 inhib: -3.9; CYP2C9 activ: 1; CYP2C19 activ: 1; sEH act: -3.5; CYP2C9 inh: 0.1; sEH inhibitor: 1.1

What do the screens show for `O=C(O)c1cc(NCc2ccc3c(c2)OCO3)ccc1N1CCOCC1`?
CYP2C19 inhib: 15.2; CYP2C9 activ: 0.7; CYP2C19 activ: 0.8; sEH act: -9.5; CYP2C9 inh: 26.6; sEH inhibitor: 7.8

What do the screens show for `CSc1nsc(SCC(=O)Nc2ccc3c(c2)OCCO3)n1`?
CYP2C19 inhib: 88.5*; CYP2C9 activ: 0.2; CYP2C19 activ: 0.1; sEH act: -27.7; CYP2C9 inh: 82.1*; sEH inhibitor: 27.4

Results for O=C(CN(Cc1ccccc1)S(=O)(=O)c1ccccc1)NC1CC1 ?
sEH act: 6.9; sEH inhibitor: -3.2

What do the screens show for `O=C(O)c1cc2n(n1)C(C(F)(F)F)CC(c1ccco1)N2` (stereo unspecified)?
CYP2C19 inhib: 5.0; CYP2C9 activ: 0.4; CYP2C19 activ: 0.9; sEH act: 4.4; CYP2C9 inh: 62.2*; sEH inhibitor: -4.1

Results for O=C(C1CCN(S(=O)(=O)c2cccc3cccnc23)CC1)N1CC=C(c2ccccc2)CC1 ?
CYP2C19 inhib: 75.4*; CYP2C9 activ: 1.3; CYP2C19 activ: 0.2; sEH act: 6.3; CYP2C9 inh: -31.1; sEH inhibitor: -1.9

Results for Cc1cccc(-c2nc(CS(=O)CC(=O)NCc3cccs3)c(C)o2)c1 (stereo unspecified) ?
CYP2C19 inhib: 37.1; CYP2C9 activ: 0.4; CYP2C19 activ: 0.6; sEH act: 2.8; CYP2C9 inh: 60.2*; sEH inhibitor: -5.5

Results for Cc1cccc(OCCOC(=O)C2CCN(S(=O)(=O)c3cccs3)CC2)c1 ?
CYP2C19 inhib: 46.7; CYP2C9 activ: 0.3; CYP2C19 activ: 0.5; CYP2C9 inh: 65.3*

How did CCC(C)n1c(SCC(=O)Nc2cc(C)on2)nc2ccccc2c1=O (stereo unspecified) do in these assays?
CYP2C19 inhib: 61.6*; CYP2C9 activ: 0.5; CYP2C19 activ: 0.4; CYP2C9 inh: 52.2*

Results for CCCCOCCCn1cnc2c([nH]c3cc(OC)ccc32)c1=O ?
CYP2C19 inhib: 42.7; CYP2C9 activ: 0.9; CYP2C19 activ: 0.6; sEH act: 1.7; CYP2C9 inh: 12.8; sEH inhibitor: -2.7

Results for CCOC(=O)CN1CC23C=CC(O2)C(C(=O)Nc2ccc(C(C)=O)cc2)C3C1=O (stereo unspecified) ?
CYP2C19 inhib: -10.5; CYP2C9 activ: 0.9; CYP2C19 activ: 1.1; sEH act: -3.2; CYP2C9 inh: 5.0; sEH inhibitor: 2.3

What do the screens show for `O=C(CSc1cccc2cccc(Cl)c12)OCC(=O)N1CCN(C(=O)c2ccco2)CC1`?
CYP2C19 inhib: 9.0; CYP2C9 activ: 1.4; CYP2C19 activ: 0.9; sEH act: 2.6; CYP2C9 inh: -43.6; sEH inhibitor: -5.7

Results for CCOc1ccccc1NC1c2ccccc2C(=O)N1Cc1ccco1 (stereo unspecified) ?
CYP2C19 inhib: 63.4*; CYP2C9 activ: 0.8; CYP2C19 activ: 0.4; sEH act: -6.9; CYP2C9 inh: 19.0; sEH inhibitor: 7.5

Results for O=S(=O)(Nc1ccc(-c2cn3ccsc3n2)cc1)c1ccc2c(c1)OCCO2 ?
CYP2C19 inhib: 76.4*; CYP2C9 activ: 0.1; CYP2C19 activ: 0.2; sEH act: 3.6; CYP2C9 inh: 91.3*; sEH inhibitor: -3.4
